Source: PubChem (National Center for Advancing Translational Sciences (NCATS))
Sampled rows, rich in hits. Any-hit rate of the full collection: about 10%.
FLuc inh: Firefly luciferase inhibition profiling of diverse chemical library using quantitative high-throughput screening. actives 2.5% (n = 76,000). Luciferin 4-monooxygenase (Photinus pyralis), P08659. Potency, µM (titrated, usually from 115 µM), hits mostly inhibitors. purified P. pyralis luciferase, luminescence, biochemical; further: nearly all actives have a fitted effect of over 65% in size
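Biochemical qHTS: compound (6-point titration) added to 10uM D-luciferin plus 10uM ATP in Tris acetate pH 7.5 buffer with Mg, Tween-20 and BSA, then purified enzyme at 10nM; light output imaged.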
HEK293 tox: Cytotoxic Profiling in HEK 293 Cell Line of Diverse Libraries Using Quantitative High-Throughput Screening; HEK 293 viability, ATP luminescence (CellTiter-Glo), 48-72 h; Potency, µM (titrated, usually from 115 µM), most hits filed as inhibitors; actives 6.6% (n = 94,000); AID 1345083, 2018; further: nearly all actives have a fitted effect of over 60% in size
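qHTS cytotoxicity; HEK 293, 250 cells/well; compound pinned; 48 or 72 hr, 37 degree Celsius, 5% CO2, 95% humidity; CellTiter-Glo, 10 min RT; luminescence (ATP).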
NPR1 antag: Natriuretic polypeptide receptor (hNpr1) antagonism - Primary qHTS. HEK293 hNpr1 GloSensor cGMP, ANP-stimulated luminescence. Potency, µM (doses to about 46.3 µM), usual class: inhibitors. actives 1.6% (n = 76,000). AID 1347048, 2019; calls by dose curve; further: nearly all actives have a fitted effect of over 60% in size
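Compound pre-incubated 30 min at room temperature on GloSensor-loaded HEK293 cells stably carrying hNpr1 and the pGS-40F cGMP biosensor. Stimulation uses hNppA at 0.1 nM final; luminescence is taken at baseline and 20 min post-agonist.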
NIH3T3 tox: Cytotoxic Profiling in NIH 3T3 Cell Line of Diverse Libraries Using Quantitative High-Throughput Screening | NIH 3T3 viability, CellTiter-Glo ATP luminescence, 48-72 h | Potency, µM (top dose mostly 96.7 µM), hits mostly inhibitors | actives 4.3% (n = 94,000) | AID 1345082, 2018; further: nearly all actives have a fitted effect of over 55% in size
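Viability of NIH 3T3 cells after 48 or 72 hr compound treatment at 37 °C was assessed by CellTiter-Glo, with luminescence imaged following a 10 min room-temperature step.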
GPT2 inhibitor: Primary qHTS assay for inhibitors of Glutamate pyruvate transaminase 2 (GPT2) | Recombinant GPT2, coupled pyruvate oxidase/HRP Amplex Red fluorescence | Potency, µM (top dose mostly 57.7 µM), most hits filed as inhibitors | actives 0.25% (n = 100,000); further: nearly all actives have a fitted effect of over 60% in size
Target sequence (Q8TD30 whole entry, looked up): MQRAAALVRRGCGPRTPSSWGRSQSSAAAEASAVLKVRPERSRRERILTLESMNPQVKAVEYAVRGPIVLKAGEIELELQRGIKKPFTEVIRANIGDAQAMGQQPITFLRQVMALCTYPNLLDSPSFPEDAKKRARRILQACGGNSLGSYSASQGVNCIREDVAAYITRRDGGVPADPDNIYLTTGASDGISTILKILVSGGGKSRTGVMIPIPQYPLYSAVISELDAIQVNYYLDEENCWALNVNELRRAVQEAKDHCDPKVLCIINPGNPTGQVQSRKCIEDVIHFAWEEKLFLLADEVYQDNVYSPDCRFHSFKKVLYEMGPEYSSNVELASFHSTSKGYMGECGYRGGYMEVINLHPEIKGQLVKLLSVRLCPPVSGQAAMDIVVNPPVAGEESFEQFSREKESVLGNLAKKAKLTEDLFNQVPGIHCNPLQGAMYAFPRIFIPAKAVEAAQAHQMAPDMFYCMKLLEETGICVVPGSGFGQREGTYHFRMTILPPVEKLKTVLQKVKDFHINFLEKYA
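Inhibition is scored from Amplex Red fluorescence generated when pyruvate oxidase and HRP act on pyruvate released by GPT2. Reactions contain 10ng/uL enzyme, 250uM a-KG and 2mM L-alanine and run 30 min at room temperature.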
Of the large screens only hits and unclear results are named; the others gave an inactive call; ! = not confirmed by another sample. Unless noted, the call rests on the fitted dose curve; in most records, active means well fitted curve in the direction sought with a large enough effect; inconclusive means small, poorly fitted or top-dose-only effect, or another doubt; inactive means no such curve, though single readings can be large; an effect the other way counts as inactive or inconclusive.

COCCn1cnc2ccc(-c3ccc4c(ccn4C)c3)nc2c1=O	FLuc inh inconclusive, HEK293 tox inconclusive, NIH3T3 tox 45µM
COc1ccc(C(=O)N2CCCC3(CC(C)=NO3)C2)cc1 (centres undefined)	none (no result: FLuc inh, NPR1 antag)
CC(C)CC(=O)N1CCC(Oc2nccnc2N(C)C)C1 (centres undefined)	FLuc inh 32µM
CC1(c2ccccc2)N(Cc2ccccc2F)C(=O)OC12CCN(c1cccnc1)CC2 (centres undefined)	HEK293 tox 89µM, NIH3T3 tox 89µM
O=C(NC1CCCC1)C1CCCN(Cc2cccc(-c3cccs3)c2)C1 (centres undefined)	HEK293 tox 44.7µM, NIH3T3 tox inconclusive (no result: FLuc inh, NPR1 antag)
CCN(C(=O)CCC(=O)N1CCC(c2nc(C(=O)N3CCCC3)c(C)o2)CC1)c1ccccc1	HEK293 tox inconclusive, NIH3T3 tox inconclusive (no result: FLuc inh, NPR1 antag)
COc1ccc(-c2ccc3ncc(Nc4ccccc4Cl)n3n2)cn1	HEK293 tox inconclusive
CC(C)n1ccnc1CN1CCCC12CCN(c1ccc(C(F)(F)F)cn1)CC2	HEK293 tox 35.5µM, NIH3T3 tox inconclusive
CC(C)C[C@@H]1N[C@H](C(=O)NC2CCC2)Cc2cn(Cc3ccccn3)c3cccc1c23	HEK293 tox 28.2µM, NIH3T3 tox 35.5µM
O=C(c1ccc(OCCN2CCCCC2)cc1)c1c(-c2ccc(O)cc2)sc2cc(O)ccc12	GPT2 inhibitor 8.91µM! (no result: FLuc inh, HEK293 tox, NPR1 antag, NIH3T3 tox)
COc1ccc(C2Cn3nnc(C(=O)N4CCN(C(=O)c5ccccc5Cl)CC4)c3CO2)cc1 (centres undefined)	HEK293 tox inconclusive, NPR1 antag inconclusive, NIH3T3 tox inconclusive
Cn1ncc2c(C(=O)Nc3cccc(C(F)(F)F)c3)cc(-c3ccccc3C(F)(F)F)nc21	HEK293 tox 22µM, NIH3T3 tox 28µM (no result: FLuc inh, NPR1 antag, GPT2 inhibitor)
O=C(NCCN1CCOCC1)C1CC(=O)N(c2n[nH]c3cc(Br)ccc23)C1 (centres undefined)	NIH3T3 tox inconclusive
O=C(NCc1ccccc1)C1CCCN(Cc2cccc(-c3ccsc3)c2)C1 (centres undefined)	HEK293 tox inconclusive, NIH3T3 tox 39.8µM (no result: FLuc inh, NPR1 antag, GPT2 inhibitor)
COc1cncc(NC(=O)C2=NO[C@@H]3CN(Cc4ccccc4)C[C@H]23)c1	NIH3T3 tox inconclusive
CCN1c2cc(C(=O)Nc3ccc(C(N)=O)cc3)ccc2C(=O)N2CCCCC21 (centres undefined)	HEK293 tox inconclusive, NIH3T3 tox 32µM
COc1ncccc1-c1nc(-c2c(C)noc2C)cc2c1cc(-c1ccccc1)n2C	HEK293 tox 28.2µM, NIH3T3 tox 25.1µM
Cc1ccccc1-c1nc(N2CCOCC2)cc2c1CN(Cc1ccccc1)C2=O	HEK293 tox 50.1µM, NIH3T3 tox 25.1µM
CC1(C(=O)NCc2ccncc2)CCCc2cnc(NCc3ccccc3)nc21 (centres undefined)	HEK293 tox 89.1µM, NIH3T3 tox 25.1µM, GPT2 inhibitor inconclusive
COc1ccccc1-c1ccnc(N[C@H]2CO[C@H]3[C@@H]2OC[C@@H]3NC(=O)Nc2cccc(C(F)(F)F)c2)n1	none
CN(C)c1ccc(CN2CC[C@H](c3nc4cc(Cl)ccc4o3)C2)cc1	FLuc inh inconclusive, HEK293 tox inconclusive, NPR1 antag inconclusive, NIH3T3 tox 112µM
CCOCC(=O)Nc1nn(-c2ccc(F)cc2)c2cccc(N3CCOC3=O)c12	FLuc inh 35µM, HEK293 tox inconclusive
COc1ccc(CC(=O)N[C@H]2C[C@@H](c3nc(-c4ccc5ccccc5c4)no3)N(C)C2)cc1	FLuc inh 40µM
CCN1c2cc(C(=O)NCc3cccc(Cl)c3)ccc2C(=O)N2CCCCC21 (centres undefined)	HEK293 tox inconclusive, NIH3T3 tox inconclusive
Cc1nn(-c2ccccc2)c2c1C(C1CC1)N(CC1CN(C(=O)c3ccc(F)cc3)C1)C2=O (centres undefined)	HEK293 tox 35µM, NIH3T3 tox inconclusive (no result: FLuc inh, NPR1 antag, GPT2 inhibitor)
c1ccc(-c2cnc3n[nH]c(-c4ccc5c(c4)OCO5)c3n2)cc1	HEK293 tox inconclusive
O=C(NCc1ccc(Cl)cc1)C1CCCN(c2ccnc3ccnn23)C1 (centres undefined)	HEK293 tox 50.1µM, NIH3T3 tox inconclusive (no result: FLuc inh, NPR1 antag)
COc1ccc(NC(=O)c2cc3n(n2)CC(c2ccc4c(c2)OCO4)OC3)cc1OC (centres undefined)	HEK293 tox inconclusive
C=C1C(=O)O[C@@H]2C[C@H](C)[C@@H]3CC(=O)[C@H](O)[C@@]3(C)C[C@H]12	none (no result: FLuc inh, HEK293 tox, NPR1 antag, NIH3T3 tox)
Cn1cnc([S+](=O)([O-])N2CCC3CC(=O)NCCC3C2)c1 (centres undefined)	none (no result: FLuc inh, NPR1 antag)
CCNC(=O)N1CCC(c2ncc(C)n2C(C)C)C1 (centres undefined)	none
COc1cccc(CN2CCCCCCNC(=O)CC2c2ccccc2)c1 (centres undefined)	HEK293 tox inconclusive, NIH3T3 tox inconclusive
O=C(c1ccc(CNc2nccc(-c3cccnc3)n2)cc1)N1CCCCC1	HEK293 tox 40µM, NIH3T3 tox 50µM
CC(=O)NC1(C)CCN(Cc2cccc(Oc3ccccc3)c2)CC1	HEK293 tox inconclusive
Cc1noc(C)c1-c1cc2cc(CO)oc2c(N2CCN(c3ccccn3)CC2)n1	HEK293 tox 70.8µM, NIH3T3 tox inconclusive
CN(C)c1nccnc1OC1CCN(C(=O)c2ccoc2)C1 (centres undefined)	FLuc inh 40µM
O=C(Cc1cccc(F)c1)NCCc1noc(-c2cccnc2)n1	none
COc1cc(Cl)c(C)cc1NC(=O)c1cc2n(n1)CC(c1ccc(Cl)cc1)OC2 (centres undefined)	HEK293 tox inconclusive, NIH3T3 tox inconclusive
Cc1nc2c(c(-c3ccc(O)cc3)n1)CN(Cc1ccc(C(F)(F)F)cc1)CCC2	HEK293 tox 31.6µM, NPR1 antag inconclusive, NIH3T3 tox inconclusive
Cc1nn(-c2ccccc2)c2c1C(C1CC1)N(C1CCN(C(=O)c3cccc(C(F)(F)F)c3)C1)C2=O (centres undefined)	none (no result: FLuc inh, NPR1 antag, GPT2 inhibitor)
O=C1CO[C@H]2CN(Cc3ccccc3F)C[C@H]2N1c1ccccc1	HEK293 tox 79.4µM, NIH3T3 tox inconclusive
COc1ccc(CC(=O)N2CC(N3C(=O)c4c(c(C)nn4-c4ccccc4)C3C)C2)cc1 (centres undefined)	HEK293 tox 40µM, NIH3T3 tox inconclusive (no result: FLuc inh, NPR1 antag, GPT2 inhibitor)
COc1cccc(NC(=O)O[C@@H]2CO[C@H]3[C@@H]2OC[C@@H]3Nc2nccc(-c3cccc(F)c3)n2)c1	HEK293 tox 44.7µM, NIH3T3 tox inconclusive
COCC(=O)N1CCN(c2nccc(Nc3ccccc3F)n2)CC1	none (no result: FLuc inh, NPR1 antag)
